The text below walks through data of PubChem BioAssay.

This assay in a line: probe aLefty1 binding on compound microarray – biochemical, small-molecule microarray, 635/667 nm fluorescence, primary screen (AID 1153).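 Also: score merges spot fluorescence with signal-to-noise ratio from the scanned slide images.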 Conditions: higher = more signal.
Molecule `O=C1C[C@]2(c3ccc([N+](=O)[O-])cc3)C(=O)N(Cc3ccccc3)c3cc(CO)ccc3[C@H]2N1CC12CC3CC(CC(C3)C1)C2` gave a composite z-score of -0.678.

On to `Cc1c(NC(=O)/C(C#N)=C/C=C/c2ccc(N(C)C)cc2)c(=O)n(-c2ccccc2)n1C`, for which the composite z-score stood at 0.628. Then `COCCOC(=O)N1C(=O)[C@@]2(c3ccccc31)[C@H](c1ccc(OCCO)cc1)N1[C@H](c3ccccc3)[C@H](c3ccccc3)OC(=O)[C@H]1[C@@H]2C(=O)Nc1nc2ccccc2s1`, with 0.071. Molecule `COCCCNC(=O)[C@@]1(Sc2ccc(C)cc2)CC(=O)N(Cc2cc(C(F)(F)F)cc(C(F)(F)F)c2)[C@@H]1c1ccc(CO)cc1` registered a composite z-score of -0.0559. The result for `CCCC[C@@H]1C[C@H]1[C@@H](NC(=O)c1ccccc1)c1ccc(Cl)cc1` reads 0.233; that for `CC(C)C(CO)N1C(=O)[C@]2(C)C3C(=O)OCCC/C=C\[C@H]3OC23C=CCN(c2ccc(Cl)cc2)C(=O)[C@@H]13` (some centres not stated), -0.0929; that for `COC(=O)[C@@]1(Cc2ccc(OC)cc2)[C@H]2c3cc(C(=O)N4CCCC4)n(CCc4cc5ccccc5[nH]4)c3C[C@H]2CN1C(=O)c1ccccc1`, 0.712. Turning to `CCCC[C@@H]1C[C@H]1[C@@H](NC(=O)c1cccnc1)c1ccc(-c2ccccc2)cc1`, the composite z-score was -0.105. Then `[N-]=[N+]=Nc1ccccc1[C@@H]1OC(c2ccc(OCCCO)cc2)=N[C@]1(CCS(=O)(=O)c1ccccc1)C(=O)NCCN1CCOCC1`, with 0.417; and `C[C@@H](OCc1ccccc1)C1NC(=O)[C@@]23C(=O)N[C@@H](Cc4ccccc4)C2[C@H](C)[C@@]2(C)O[C@H]2C3/C=C/C/C=C\CNC(=O)CNC1=O` (some centres not stated), with -0.012. The result for `C=C(CCCC)/C(=C/C[C@@H](OC(=O)c1ccncc1)c1cccc(OCCO)c1)c1cnc2ccccc2c1` reads 0.284; that for `CC(=O)n1cc(C(O)C2C=CC3C(=O)N(c4ccccc4)C(=O)C3N2Nc2ccccc2)c2ccccc21` (configuration not stated), 0.681. Turning to `C=CCN1C(=O)[C@]2(CC=C)N=C(c3ccc(OCCCO)cc3)O[C@@H]2c2ccccc21`, the composite z-score worked out at 0.544. The result for `CCOC(=O)C[C@H]1[C@H](OC(=O)Cc2ccc3c(c2)OCO3)[C@@H](NC(=O)C2CCCCC2)c2cc(OCCCO)ccc2N1C(=O)c1ccc2ccccc2n1` reads -0.106; that for `O=C1O[C@@H](c2ccccc2)[C@@H](c2ccccc2)N2[C@@H](c3ccccc3OCCO)[C@]3(C(=O)Nc4ccc(C#CC5=CCCCC5)cc43)[C@@H](C(=O)NC[C@H](O)c3ccccc3)[C@H]12`, 0.277; that for `O=C1OCC=C[C@H]2OC34C=CCN(Cn5nnc6ccccc65)C(=O)[C@H]3N(CCCCCCO)C(=O)[C@@H]4[C@@H]12` (some centres not stated), 0.32. `COCCCNC(=O)[C@]1(Cc2ccccc2N=[N+]=[N-])N=C(c2ccc(OCCCO)cc2)O[C@@H]1c1ccccc1N=[N+]=[N-]` gave a composite z-score of 0.616. The molecule `CC(C)c1ccc(NN2C(C(O)c3ccco3)C=CC3C(=O)N(c4ccccc4)C(=O)C32)cc1` (configuration not stated) showed a composite z-score of 0.409.

In turn, `Cc1ccc(S[C@]2(C(=O)NCC(C)C)CC(=O)N(Cc3ccccc3Cl)[C@@H]2c2ccc(CO)cc2I)cc1` had a composite z-score of 0.258.

The molecule `C=CCC(OC(C)=O)[C@@H]1[C@@H](N(Cc2ccc(-c3ccccc3)cc2)C(=O)c2cccc3ccccc23)c2cc(OCCCO)ccc2N1C(=O)Cc1ccc2ccccc2c1` (some centres not stated) returned a composite z-score of -0.191. In turn, `CC=CC(O)C1C=CC2C(=O)N(C)C(=O)C2N1Nc1ccc([N+](=O)[O-])cc1[N+](=O)[O-]` (configuration not stated) registered a composite z-score of -0.094. Take `CC(C)(C)OC(=O)CC[C@]1(C(=O)NCCN2CCOCC2)N=C(c2ccc(OCCCO)cc2)O[C@H]1c1ccccc1`: the composite z-score was found to be 0.119. Consider `CCCCC(=C=CC[C@@H](O)c1ccc(OCCO)cc1)C[C@@H](O)COCc1ccccc1`, for which the composite z-score is 0.596. The result for `COC(=O)[C@H](Cc1ccccc1)N1CC(/C=C/C2CC2)=C[C@@H]1[C@@H](O)Cc1ccccc1` reads 0.0082; that for `COCCOC(=O)N1C(=O)[C@@]2(c3cc(C#CCC(C(=O)OC)C(=O)OC)ccc31)[C@H](c1ccc(OCCO)cc1)N1[C@H](c3ccccc3)[C@H](c3ccccc3)OC(=O)[C@H]1[C@@H]2C(=O)N1CCN(c2ncccn2)CC1`, 0.297. The result for `CN(C)C(=O)[C@]1(CCC(=O)OC(C)(C)C)N=C(c2ccc(OCCCO)cc2)O[C@@H]1c1ccccc1` reads 0.217; that for `COCCOC(=O)N1C(=O)[C@@]2(c3cc(C#CC4(O)CCCCCC4)ccc31)[C@H](C(N)=O)[C@H]1C(=O)O[C@H](c3ccccc3)[C@H](c3ccccc3)N1[C@@H]2c1ccccc1OCCO`, -1.03.
